# Target: RUNX1 (UniProt Q01196)
# Assay: RUNX1 binding intensity (PBM fluorescence) in presence of ETS1, normalised to RUNX1-only experiment (arbitrary fluorescence units); higher = stronger binding
# Settings: RUNX1 concentration 2 nM; ETS1 concentration 25 nM
# Procedure: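 Cooperative gcPBM on 36-bp genomic probes with neighbouring ETS1 and RUNX1 sites. Recombinant human RUNX1 (2 nM) was incubated alone or with ETS1 (25 nM) and detected with anti-RUNX1 antibody plus Alexa488 secondary. Values are medians over 4 replicate spots; the RUNX1+ETS1 data were normalised to the RUNX1-only data. The probes sit in constant array flanks that are not printed.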
# 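Also: Full-length recombinant human ETS1 or RUNX1 bound to double-stranded 36-bp genomic probes on microarrays, detected by protein-specific primary antibody and Alexa488 secondary, spot fluorescence as median of four replicate spots.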
# RUNX1, sequence (Q01196 whole entry): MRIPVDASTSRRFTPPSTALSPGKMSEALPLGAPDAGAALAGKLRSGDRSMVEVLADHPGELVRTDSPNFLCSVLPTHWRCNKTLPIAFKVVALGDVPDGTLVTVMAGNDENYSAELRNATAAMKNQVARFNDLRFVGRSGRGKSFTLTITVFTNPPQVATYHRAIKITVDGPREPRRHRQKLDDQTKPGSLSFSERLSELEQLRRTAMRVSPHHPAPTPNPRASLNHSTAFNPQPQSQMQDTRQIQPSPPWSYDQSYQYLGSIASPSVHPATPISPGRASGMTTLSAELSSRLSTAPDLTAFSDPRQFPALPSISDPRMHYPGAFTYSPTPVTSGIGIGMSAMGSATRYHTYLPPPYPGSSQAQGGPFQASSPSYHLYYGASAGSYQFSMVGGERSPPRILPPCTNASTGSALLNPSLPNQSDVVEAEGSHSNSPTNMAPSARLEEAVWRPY
row,Sequence,RUNX1 binding intensity
1,ACCCTTCCTGGAGCATTGTCGCAGCAACCACAACAG,1200
2,GGTGACACGGCCGGCTTCCTGCCGCAGAGCTCCTGG,1040
3,TGGCGGGAGAACTTCCCCCTGTGCGGTCGCGACGTG,943
4,CAAATGAATAAAGGATGTGGTAAATTATTTTCTTCT,1780
5,GCCGCTGCCTCTTCCTGTGTGGTTTTTCAGGGCTTA,2920
6,AAGAGGAAATAAATACCAGAGTGAACCCACAAACCT,903
7,TCACCTCATCACAGGAAACCGCGAGCACCTCCTCCT,1770
8,TGCGCCGGAAGTGCATGAGCTGCCGATGTGGTGCTT,1220
9,CCAAAAACCCCAGGAGGATGTGGTGAGGAGGGAAGG,1040
10,GGGGGAGTTTTCGGAAGCGCTAACCGCGTTGGGGCC,954
11,TGCAGTCGTGAAAAAGGAAGTGGTTAAAGTGGATAC,1520
12,ACCTTGCCTAGAGGAAGTGGTTTTTCGAATCTGAGT,1540
13,CCCTCCTCTTTCGTTTCCTAACCGCAAATTCCATCA,53700
14,CAGACCAGCCCAGGAAACAAGGAACCACAAAGCCAC,992
15,TCTTGCCCGGGTCGGAAATGGTGGTCACGAGCGCTT,991
16,GCACCGTCTACCCGGAAGTTGTGGGCTGGGAGGGAT,1430
17,AGGCTGTGTGAAGGATGTGGTCAGGCGGAGGCCAGG,1600
18,TTTACAGGAAATATCCAGAACAGGTAAACCCACAGA,926
19,CCTGCCTGACCGGAAGTGCCCGCAACCCCACCGACC,2870
20,GCTCCTGGCCCGCACTTCCGACCACACACTGGGGAC,1610

row,Sequence,RUNX1 binding intensity
1,TCAGAACCAGGAAACTGAAGGCGGTTACTCCACATA,875
2,CGGGGGCCAGGCTTCCTGTGGTGGGAGCGGCAGGCC,1350
3,GGACTTCCTGAAGCCAGATCGGTTTACCACAGTCAG,1860
4,GGAGCAAGGATGACAGGATGTGGCTTAGGGGGAGGC,1000
5,CGGGGTTTCCTGGTGGCTGCGAGCGGTGGGGACGGC,1140
6,GCTCAAGTACCGGAAAGGCCCGCAGAAAGAAGGGCA,1060
7,AGTACGATGGGAGGAAGTGGTTTGTAAGAGGAGGAC,1490
8,GTGAGTCACTTCCTGACCATGTGGGTTTTTGGTACG,2090
9,CCCAGGGCAGGAAGGGCCAAACCGCTACTGCCACTG,908
10,TTGCTTTATCACTTCCTGTTTGAGGTTTATATCCAT,3160
11,TCAGGGGTGGGAGGAAGTGGTTAGGATCAGCCTGGG,2680
12,CTACCCTCCCTCTTCCTGTGGTTTCTCAAACATGTC,5090
13,TCAATAAGACAGGATGTTCTCCAACCGCATTAAGCT,2910
14,TGTCCGCACCCCACTTCCGCCCCGCAGAGGGCAACG,3130
15,CGGGAGGGGCAGGAAGCGGACTGCGGTGGGGAAGGG,1470
16,GCTGATAGAACAGGATGTGGTAAAGAAGCAGGCCAA,7890
17,CAGCTGCTGACAGGAAAACCACAGTGGAAGGGGAAG,1050
18,CCAACTTTTGAGGGATGTGGTTACGTTTTCTAGATC,1620
19,AATATCCTGTATGTCATGCTTAAAAAGCCACAAAAC,2050
20,ACAGGCTGTCTGCTTCCGTCAGCGGTTATTCCCTTG,1340
